# Where a name gives a salt, the structure may show the parent alone.
# Key:
# Experiment in all cases: thermal shift delta Tm vs DMSO control; higher = stronger stabilization (binding)
# Settings in all cases: 12.5 µM; protein concentration 2 µM
# [1] = tested on: LOC_OS01G01410-cb001
# Outline: (§1)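 Rice kinase domain constructs were expressed in E. coli, purified, and tested by differential scanning fluorimetry with compound added in DMSO. Each well of a 96-well plate held 19.5 μl of 2 μM kinase in 100 mM potassium phosphate pH 7.5, 150 mM NaCl, 10% glycerol and 5 × SYPRO Orange, and fluorescence was read from 25°C to 95°C at 0.05°C/s. The melting temperature shift is the mean of triplicates, taken against protein with DMSO alone after Boltzmann fitting.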
# [2] = tested on: LOC_OS01G02750-cb003
# Outline: as §1
# [3] = tested on: LOC_OS01G10900-cb004
# Outline: as §1
# [4] = tested on: LOC_OS01G13800-cb001
# Outline: as §1
# [5] = tested on: LOC_OS01G14860-cb001
# Outline: as §1
# [6] = tested on: LOC_OS01G21960-cb002
# Outline: as §1
# [7] = tested on: LOC_OS01G39600-cb002
# Outline: as §1
# [8] = tested on: LOC_OS01G48390-cb002
# Outline: as §1
# [9] = tested on: LOC_OS01G51400-cb002
# Outline: as §1
# [10] = tested on: T1, LOC_OS01G52050-cb004
# T1 sequence (whole entry): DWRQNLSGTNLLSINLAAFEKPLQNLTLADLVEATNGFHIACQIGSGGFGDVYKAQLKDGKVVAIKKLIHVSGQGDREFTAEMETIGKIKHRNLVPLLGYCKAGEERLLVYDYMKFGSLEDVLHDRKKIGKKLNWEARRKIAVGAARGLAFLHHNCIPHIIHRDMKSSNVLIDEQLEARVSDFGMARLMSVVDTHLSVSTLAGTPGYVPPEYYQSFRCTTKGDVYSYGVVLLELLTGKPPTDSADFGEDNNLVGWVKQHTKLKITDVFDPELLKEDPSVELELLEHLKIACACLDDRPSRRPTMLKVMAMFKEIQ
# Outline: as §1
Structure (SMILES),thermal shift delta Tm [1],thermal shift delta Tm [2],thermal shift delta Tm [3],thermal shift delta Tm [4],thermal shift delta Tm [5],thermal shift delta Tm [6],thermal shift delta Tm [7],thermal shift delta Tm [8],thermal shift delta Tm [9],thermal shift delta Tm [10]
Nc1ncnc2n[nH]c(Nc3ccc(F)cc3)c12,1.74 °C,1.17 °C,1.94 °C,-0.28 °C,0.76 °C,1.31 °C,2.02 °C,1.2 °C,0.33 °C,1.46 °C
Cc1ccc(F)c(NC(=O)Nc2ccc(-c3cccc4[nH]nc(N)c34)cc2)c1 [Linifanib (ABT-869)],3 °C,3.87 °C,1.34 °C,0.36 °C,2.29 °C,1.08 °C,2.02 °C,4.44 °C,0.54 °C,6.66 °C
CNc1nc(Nc2cn(C(C)(C)C#N)nc2C)ncc1C(F)(F)F,0.23 °C,1.65 °C,0.23 °C,0.93 °C,0.11 °C,1.18 °C,-0.3 °C,0.76 °C,0.31 °C,0.37 °C
O=C(NCc1ccccc1)c1csc(Nc2ccncn2)n1 [Thiazovivin],0.06 °C,1.66 °C,2.94 °C,1.01 °C,3.98 °C,2.52 °C,0.44 °C,0.4 °C,0.24 °C,2.17 °C
COc1cc2nccc(Oc3ccc(NC(=O)NC4CC4)c(Cl)c3)c2cc1C(N)=O [Lenvatinib (E7080)],1.14 °C,1.17 °C,0.52 °C,0.29 °C,0.28 °C,0.62 °C,-0.02 °C,0.47 °C,0.04 °C,0.33 °C
CC(C)(C)c1ccc(S(=O)(=O)/C=C/C#N)cc1,-0.73 °C,-1.97 °C,-1.97 °C,0.14 °C,-0.21 °C,1.29 °C,-0.46 °C,0.36 °C,0.18 °C,-3.59 °C
Cc1c(C(=O)N2CCOc3ccc(-c4ccc(N)nc4)cc3C2)ccc(S(C)(=O)=O)c1F,0.69 °C,0.8 °C,0.01 °C,0.06 °C,0.22 °C,0.19 °C,-0.01 °C,0.13 °C,0.26 °C,0.52 °C
O=C1Nc2ccc(I)cc2/C1=C/c1cc(Br)c(O)c(Br)c1,5.94 °C,0.5 °C,6.08 °C,2.56 °C,5.73 °C,5.54 °C,25.1 °C,2.41 °C,0.7 °C,3.09 °C
CNC(=O)c1cc(Oc2ccc(NC(=O)Nc3ccc(Cl)c(C(F)(F)F)c3)c(F)c2)ccn1 [Regorafenib (BAY 73-4506)],2.09 °C,0.82 °C,0.16 °C,0.79 °C,2.04 °C,0.87 °C,0.21 °C,0.48 °C,0.2 °C,0.67 °C
NC(=O)Nc1cc(-c2cccc(F)c2)sc1C(=O)N[C@H]1CCCNC1,0.37 °C,5.35 °C,0.3 °C,0.24 °C,0.9 °C,3.38 °C,0.2 °C,0.65 °C,0.08 °C,11.6 °C
CCN1C(=O)CNc2ncc(-c3ccc(-c4nc[nH]n4)nc3C)nc21,0.49 °C,-0.88 °C,1.31 °C,0.86 °C,1.11 °C,0.62 °C,-1.87 °C,0.34 °C,-0.29 °C,-1.26 °C
COc1cc2c3cc1Oc1c(OC)c(OC)cc4c1[C@@H](Cc1ccc(O)c(c1)Oc1ccc(cc1)C[C@@H]3N(C)CC2)N(C)CC4 [Berbamine (dihydrochloride)],-0.04 °C,0.3 °C,0.03 °C,-0.62 °C,-0.18 °C,0.36 °C,-0.05 °C,0.32 °C,-0.01 °C,0.22 °C
CO[C@@H](C)Cn1c(=O)n(C)c2cnc3ccc(-c4cncc(C(C)(C)O)c4)cc3c21,0.7 °C,1.17 °C,0.3 °C,0.76 °C,0.77 °C,0.72 °C,0.26 °C,0.5 °C,0.38 °C,1.9 °C
c1ccc(-c2[nH]ncc2-c2ccnc3ccccc23)nc1,0.44 °C,0.87 °C,0.58 °C,0.69 °C,0.36 °C,0.76 °C,0.33 °C,0.11 °C,0.03 °C,0.61 °C
CC[C@@H]1C(=O)N(C)c2cnc(Nc3ccc(C(=O)N[C@H]4CC[C@H](N5CCN(CC6CC6)CC5)CC4)cc3OC)nc2N1C(C)C [Volasertib (BI 6727)],0.74 °C,0.38 °C,0.15 °C,0.22 °C,0.21 °C,0.37 °C,0.25 °C,0.32 °C,0.11 °C,0.22 °C
Cn1ncc(Cl)c1-c1cc(C(=O)N[C@H](CN)Cc2ccc(F)c(F)c2)oc1Cl,-0.41 °C,1.78 °C,-0.33 °C,1.08 °C,0.15 °C,1.66 °C,-0.06 °C,1 °C,0.44 °C,1.06 °C
COc1cc(Nc2ncc(F)c(Nc3ccc4c(n3)NC(=O)C(C)(C)O4)n2)cc(OC)c1OC,0.76 °C,0.35 °C,0.54 °C,-0.84 °C,5.04 °C,3.95 °C,4.95 °C,0.28 °C,0.41 °C,7.74 °C
COc1ccc(CC(=O)Nc2nc3c(s2)CCc2ccccc2-3)cc1OC,0.68 °C,1.06 °C,0.85 °C,0.28 °C,0.9 °C,0.69 °C,0.43 °C,1.55 °C,-0.32 °C,2.89 °C
CNC(=O)c1ccccc1Sc1ccc2c(/C=C/c3ccccn3)n[nH]c2c1 [Axitinib],2 °C,0.59 °C,0.25 °C,-0.18 °C,0.29 °C,0.14 °C,1.08 °C,0.12 °C,0.04 °C,0.17 °C
CN(C)C/C=C/C(=O)Nc1cc2c(Nc3ccc(F)c(Cl)c3)ncnc2cc1O[C@H]1CCOC1 [Afatinib (BIBW2992)],1.12 °C,-0.19 °C,4 °C,0.13 °C,2.91 °C,-0.28 °C,1.11 °C,2.17 °C,0.41 °C,0.75 °C

# — the supplement of paper PMC9694430
